Data from PubChem BioAssay AID504340 (NMMLSC, 2011).
“And” between values parts separate entries of the source, which are not always exact repeats. Equal values may be shown once. The source made the active and inactive calls.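 The calls were made as follows: active = GFP response above 150% of the DMSO control; inconclusive = Under 70 cell events counted for a yeast strain; inactive = the rest.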

Test: yeast TOR pathway CIT2-GFP reporter retest – flow cytometry, third cherry pick, single plex, confirmation (AID 504340);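 also: median GFP fluorescence over all cells with no mother versus daughter split; sample signal as a ratio to the plate DMSO mean so 100% equals DMSO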
Conditions: S. cerevisiae CIT2-GFP strain, 3 h, at 10 µM, stronger effect = higher value

Row | SMILES | GFP response vs DMSO
1 | OCCN1CCN(c2ncnc3ccc(Br)cc23)CC1 | 101% (inactive)
2 | CNc1nc(C)c([N+](=O)[O-])c(Nc2ccc(OC)cc2)n1 | 97.7% (inactive)
3 | CC(C)Nc1ncnc2ccc(Br)cc12 | 96.1% (inactive)
4 | Cn1cccc1C(=O)Nc1nc(-c2ccccn2)cs1 | 106% (inactive)
5 | COc1cccc2c(=O)c(C(=O)O)c[nH]c12 | 99.3% (inactive)
6 | COCC(C)NC(=O)CCS(=O)(=O)c1nc(-c2ccc(OC)cc2)cc(C(F)(F)F)n1 (stereo not drawn) | 103% (inactive) and 92.8% (inactive)
7 | CC1=CN2C(=N)/C(=C/c3ccc([N+](=O)[O-])o3)C(=O)N=C2S1 | 1030% (active)
8 | CCN(CC)C(=O)Oc1ccnc2cc(Cl)ccc12 | 107% (inactive)
9 | Cc1ccc(Nc2cc(=O)[nH]c(=O)[nH]2)cc1Cl | 99.3% (inactive)
10 | O=C(O)CCCCCNc1ncnc2ccc(Br)cc12 | 106% (inactive)
11 | CC(=O)C(CC(=O)N1CCCC1)C(=O)Nc1ccc(Cl)cc1 (stereo not drawn) | 109% (inactive)
12 | CCCC(=O)Nn1cnc2c(c1=O)C1(CCCC1)Cc1ccccc1-2 | 94.5% (inactive)
13 | COc1ccccc1-c1cc(C(F)(F)F)nc(S(=O)(=O)CCCC(=O)NC(C)C)n1 | 104% (inactive) and 94.5% (inactive)
14 | CN1CCN(C(=O)c2cc(COc3ccc(F)cc3Cl)on2)CC1c1ccccc1 (stereo not drawn) | 106% (inactive)
15 | Nc1ncnc(Nc2cc(Cl)cc(Cl)c2)c1[N+](=O)[O-] | 97.7% (inactive)
16 | Cc1ccc(C)c(Nc2ncnc(N)c2[N+](=O)[O-])c1 | 104% (inactive)
17 | Cc1ccc(Nc2cc(=O)[nH]c(=O)[nH]2)cc1C | 104% (inactive)
18 | Brc1ccc2ncnc(NCc3ccccc3)c2c1 | 112% (inactive)
19 | COc1ccc(OC)c2c(C)cc(C)nc12 | 99.3% (inactive)
20 | CC(=O)Nn1cnc2c(c1=O)C1(CCCCC1)Cc1ccccc1-2 | 112% (inactive)
21 | COc1ccc(N/C=C/C(=O)c2ccc(Cl)cc2)cc1 | 107% (inactive)
22 | COC(=O)COc1c(Cl)cc(Cl)c2ccc(C)nc12 | 106% (inactive)
23 | OCCNc1ncnc2ccc(Br)cc12 | 109% (inactive)
24 | OCc1ccnc2c(O)cccc12 | 94.5% (inactive)
25 | Cc1ccc(NC(=O)O/N=C2\CCCCC2c2ccc([N+](=O)[O-])cc2[N+](=O)[O-])cc1 (stereo not drawn) | 106% (inactive)
26 | Nc1c(O)ccc2c1C(=O)c1ccccc1C2=O | 99.3% (inactive)

Row | SMILES | GFP response vs DMSO
27 | Cc1cc(C)c2ccc(N)nc2c1O | 99.3% (inactive)
28 | CCCC(=O)Nn1cnc2c(c1=O)C1(CCCCC1)Cc1ccccc1-2 | 94.5% (inactive)
29 | CSc1nc(S(C)(=O)=O)nc2[nH]c(=O)[nH]c12 | 106% (inactive)
30 | CCOC(=O)CS(=O)(=O)c1nc(-c2ccccc2)cc(C(F)(F)F)n1 | 111% (inactive)
31 | C/C(=C\C(=O)c1ccccc1)Nc1cccc(O)c1 | 99.3% (inactive)
32 | Cc1cccc(Nc2cc(=O)[nH]c(=O)[nH]2)c1C | 96.1% (inactive)
33 | O=C(Nc1ccccc1)O/N=C1/CCCc2occc21 | 103% (inactive)
34 | O=c1cc(C(F)(F)F)[nH]c2c(OC(F)(F)F)cccc12 | 107% (inactive)
35 | C/C(=N\NC(=O)c1cccc2ccccc12)c1cccnc1 | 91.2% (inactive)
36 | CC1=CN2C(=N)/C(=C/c3ccco3)C(=O)N=C2S1 | 112% (inactive)
37 | CCC(C)Nc1nc(N)c([N+](=O)[O-])c(Nc2ccccc2OC)n1 (stereo not drawn) | 114% (inactive)
38 | O=C(O)c1ccc2cccc(O)c2n1 | 109% (inactive)
39 | C/C(=C\C(=O)c1ccc(C)cc1)Nc1cccc(O)c1 | 103% (inactive)
40 | COc1ccc(OC)c2c(=O)cc(C(=O)O)[nH]c12 | 111% (inactive)
41 | CN(C)CCCNc1cc(O)c2ncccc2c1 | 112% (inactive)
42 | Cc1cc(C)c(NC(=O)CC(=O)c2ccccc2)c(Cl)c1 | 92.8% (inactive)
43 | O=C1c2ccccc2C(=O)c2c1cccc2N(CCO)CCO | 92.8% (inactive)
44 | COC(=O)c1cc(=O)c2cccc(OC)c2[nH]1 | 101% (inactive)
45 | OCc1ccc(O)c2ncccc12 | 91.2% (inactive)
46 | O=C(O)c1ccc(C=NNC(=O)c2cccc3ccccc23)cc1 | 106% (inactive)
47 | CC(=O)Nc1ccc(-c2nc3cc(Cl)ccc3o2)cc1 | 91.2% (inactive)
48 | Cc1cc(C)c2ccc(C(=O)O)nc2c1O | 88% (inactive)
49 | Nc1c(C(=O)O)ccc2c1C(=O)c1ccccc1C2=O | 101% (inactive)
50 | CC(=O)NCCOc1cccc2cccnc12 | 104% (inactive)
51 | C[n+]1cccc2cccc([O-])c21 | 103% (inactive)
52 | COc1ccc(NC(=O)ON=C2c3ccccc3-c3ccccc32)cc1 | 109% (inactive)

Row | SMILES | GFP response vs DMSO
53 | Cc1ccc(-c2cc(C(F)F)nc(S(C)(=O)=O)n2)cc1 | 91.2% (inactive)
54 | Nc1nc(NCCOCCO)nc(Nc2cccc(F)c2)c1[N+](=O)[O-] | 96.1% (inactive)
55 | COc1ccccc1OCc1cc(C(=O)N2CCN(C)C(c3ccccc3)C2)no1 (stereo not drawn) | 103% (inactive)
56 | O=C(Nc1ccccc1)ON=C1c2ccccc2-c2ccccc21 | 112% (inactive)
57 | COc1ccccc1Nc1nc(NCCC(C)C)nc(N)c1[N+](=O)[O-] | 114% (inactive)
58 | Cc1ccc(Nc2nc(N)[nH]c(=O)c2N=O)cc1 | 106% (inactive)
59 | CCCCC(=O)NCCc1cc2c(OC)ccc(OC)c2[nH]c1=O | 96.1% (inactive)
60 | Oc1c(I)cc(Cl)c2cccnc12 | 182% (active)
61 | O=C(O)c1ccc2cccnc2c1O | 88% (inactive)
62 | CSc1ccccc1OCc1cc(C(=O)N2CCN(C)C(c3ccccc3)C2)no1 (stereo not drawn) | 99.3% (inactive)
63 | CCC(=O)Nn1cnc2c(c1=O)C1(CCCCC1)Cc1ccccc1-2 | 99.3% (inactive)
64 | CC(=O)Nc1ccc(-c2nc3ccccc3o2)cc1 | 99.3% (inactive)
65 | Cc1cccc(N/C=C/C(=O)c2ccc(Cl)cc2)c1 | 97.7% (inactive)
66 | O=C(/C=C/Nc1cccc(O)c1)c1ccccc1 | 111% (inactive)
67 | COc1ccc(Nc2nc(NN)nc(C)c2[N+](=O)[O-])cc1 | 94.5% (inactive)
68 | CSc1nc(Nc2ccc(Cl)cc2)c(C#N)c(=O)[nH]1 | 104% (inactive)
69 | O=C(Nc1ccc(-c2nc3ccccc3o2)cc1)c1cccnc1 | 96.1% (inactive)
70 | C/C(=C\C(=O)c1ccc(Cl)cc1)Nc1ccc(Br)cc1 | 104% (inactive)
71 | Cc1ccc2c(Cl)cc(Cl)c(O)c2n1 | 138% (inactive)
72 | C[n+]1cccc2c(Br)ccc([O-])c21 | 97.7% (inactive)
73 | COc1cccc(N/C=C/C(=O)c2ccc(Cl)cc2)c1 | 107% (inactive)
74 | COc1ccccc1Nc1nc(NCCCN(C)C)nc(N)c1[N+](=O)[O-] | 107% (inactive)
75 | O=C(O)CCS(=O)(=O)c1nc(-c2cccs2)cc(C(F)(F)F)n1 | 106% (inactive)
76 | CCN(CC)c1ncnc2ccc(Br)cc12 | 97.7% (inactive)
77 | CCN(CC)C(=O)Oc1cc(=O)n(C)c2ccccc12 | 101% (inactive)
78 | CC(=O)NC(C)c1cc(Cl)c2cccnc2c1O (stereo not drawn) | 97.7% (inactive)
